Measured values from article PMC4336329 (PLoS ONE, 2015).
About 2,200 (0.71%) of roughly 310,000 compounds showed an effect of 50% or more. Effects have a minus sign here. This excerpt belongs to a sample that is enriched for strong results.

biological target: human ether-à-go-go-related gene (hERG) potassium channel (human, UniProt Q12809); assay: primary screen, population patch clamp on CHO cells stably expressing hERG; higher = less effect of the substance
Sequence (Q12809 whole entry, looked up): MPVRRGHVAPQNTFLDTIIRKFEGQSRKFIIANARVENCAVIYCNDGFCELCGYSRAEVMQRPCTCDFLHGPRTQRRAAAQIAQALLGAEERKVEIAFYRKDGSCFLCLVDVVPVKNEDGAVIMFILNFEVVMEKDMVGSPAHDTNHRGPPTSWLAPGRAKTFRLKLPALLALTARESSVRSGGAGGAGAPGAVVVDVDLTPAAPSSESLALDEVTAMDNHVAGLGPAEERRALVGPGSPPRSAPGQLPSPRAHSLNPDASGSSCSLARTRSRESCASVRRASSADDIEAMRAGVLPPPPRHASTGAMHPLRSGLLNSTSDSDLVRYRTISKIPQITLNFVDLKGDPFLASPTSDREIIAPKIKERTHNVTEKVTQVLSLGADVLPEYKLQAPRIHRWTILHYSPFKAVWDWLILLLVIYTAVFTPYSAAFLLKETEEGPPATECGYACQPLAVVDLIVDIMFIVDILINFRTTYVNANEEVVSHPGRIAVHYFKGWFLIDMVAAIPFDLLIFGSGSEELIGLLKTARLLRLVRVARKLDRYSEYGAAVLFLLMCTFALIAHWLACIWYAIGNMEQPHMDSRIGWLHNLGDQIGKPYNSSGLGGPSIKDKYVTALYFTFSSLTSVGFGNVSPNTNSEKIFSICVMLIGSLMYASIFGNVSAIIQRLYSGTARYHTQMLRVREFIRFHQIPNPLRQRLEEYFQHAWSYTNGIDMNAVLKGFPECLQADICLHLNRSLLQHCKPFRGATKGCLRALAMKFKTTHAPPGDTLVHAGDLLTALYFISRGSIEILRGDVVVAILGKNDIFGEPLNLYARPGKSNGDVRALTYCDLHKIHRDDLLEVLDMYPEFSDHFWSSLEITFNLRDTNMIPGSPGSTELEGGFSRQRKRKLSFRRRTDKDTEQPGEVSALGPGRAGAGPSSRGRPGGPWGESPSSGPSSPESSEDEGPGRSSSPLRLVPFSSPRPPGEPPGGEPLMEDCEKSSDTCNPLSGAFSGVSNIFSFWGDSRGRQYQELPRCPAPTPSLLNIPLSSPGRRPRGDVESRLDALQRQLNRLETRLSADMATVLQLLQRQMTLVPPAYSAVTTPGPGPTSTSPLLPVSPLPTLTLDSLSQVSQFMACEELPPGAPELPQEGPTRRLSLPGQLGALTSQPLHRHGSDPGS

First: CSc1ccc(/C=N/N2CCN(Cc3ccccc3Cl)CC2)cc1
Second: OC1(c2ccc(Cl)cc2)CCN(Cc2c[nH]c3ccccc23)CC1
The “hERG current change (%, negative = inhibition) at 1uM” value of the first is higher: 9.96% for the first, -27.6% for the second.

First: Cc1c(C(=O)O)c(C(=O)O)nc2ccc(N3CCOCC3)cc12
Second: Cc1cc(N2CCCC2)ccc1C=C(C#N)C#N
The “hERG current change (%, negative = inhibition) at 1uM” value of the first is higher: 10.3% for the first, 1.28% for the second.

First: Cc1c(CCC(=O)NC2CC2)c(=O)oc2c(C)c(O)ccc12
Second: COc1ccc(CCN2CC(C(=O)O)CC2=O)cc1OC (centres unmarked)
The “hERG current change (%, negative = inhibition) at 1uM” value of the first is higher: 22.9% for the first, 2.95% for the second.

First: Cl.c1ccc(OCCN2C3=NCCN3c3ccccc32)cc1
Second: Br.COC(=O)c1ccc(OCCN2C3=NCCN3c3ccccc32)cc1
The “hERG current change (%, negative = inhibition) at 1uM” value of the first is higher: -51.5% for the first, -56.5% for the second.

Compared with `Br.CCOC(=O)CN1C2=NCCN2c2ccccc21`, `Br.COC(=O)CN1C2=NCCCN2c2ccccc21` is lower in “hERG current change (%, negative = inhibition) at 1uM” value: 15.4% for the first, -3.47% for the second.

First: Cl.c1ccc2c(c1)N1CCN=C1N2CCN1CCCCC1
Second: CCCN1C2=NCCN2c2ccccc21.Cl
The “hERG current change (%, negative = inhibition) at 1uM” value of the first is higher: 3.76% for the first, 0.0662% for the second.

Going from `Cc1ccc(Cl)cc1N1CCN(C(=O)Cc2cn(C)c3ccccc23)CC1` to `CCOCCN1CCN(c2nnc3n2-c2ccc(Cl)cc2C(c2ccccc2Cl)=NC3)CC1.O=CO`, the “hERG current change (%, negative = inhibition) at 1uM” value falls from 13.8% to -57.6%.

First: CCOc1cc(NC(=O)c2ccccn2)c(OCC)cc1NC(=O)c1ccc(OC)cc1
Second: COc1ccc(C(=O)Nc2ccccc2C(=O)Nc2ccc(C(=O)O)cc2)cc1
The “hERG current change (%, negative = inhibition) at 1uM” value of the first is lower: 3.95% for the first, 15% for the second.

First: CNC(=S)NNC(=O)c1cccc(N(C)C)c1
Second: CNC(=S)Nc1ccc(C(N)=O)cc1
The “hERG current change (%, negative = inhibition) at 1uM” value of the first is lower: 2.36% for the first, 10.2% for the second.

Going from `Cc1cccc(NS(=O)(=O)c2cccs2)n1` to `Cc1ccc(CNC(=O)CN(Cc2ccccc2)S(C)(=O)=O)cc1`, the “hERG current change (%, negative = inhibition) at 1uM” value falls from 17.6% to -3.4%.

Going from `COc1ccc(C2C(C(=O)N3CCN(c4ccccn4)CC3)CC(=O)N2c2ccc(OC)cc2)cc1` (centres unmarked) to `COc1ccc(C2C(C(=O)N3CCN(c4ccccn4)CC3)CCC(=O)N2c2ccc(OC)cc2)cc1` (centres unmarked), the “hERG current change (%, negative = inhibition) at 1uM” value rises from -50.6% to -0.548%.

First: COc1ccc(N2C(=O)CCC(C(=O)N3CCN(c4ccccn4)CC3)C2c2ccc(F)cc2)cc1 (centres unmarked)
Second: COc1ccccc1N1CCN(CC(=O)Nc2ccc3c(c2)OCCO3)CC1
The “hERG current change (%, negative = inhibition) at 1uM” value of the first is lower: -21.3% for the first, -0.304% for the second.

First: Cc1cc(=O)[nH]c(N/N=C/c2c[nH]c3ccccc23)n1
Second: CC1(C)CC(=O)CC2(C1)NCC(c1ccccc1Cl)c1c2[nH]c2ccccc12.Cl (centres unmarked)
The “hERG current change (%, negative = inhibition) at 1uM” value of the first is higher: 9.01% for the first, -3.21% for the second.

First: [O-][Cl+3]([O-])([O-])[O-].c1ccc(-c2[nH]c(-c3ccccc3)[n+](CC3CO3)c2-c2ccccc2)cc1 (centres unmarked)
Second: Clc1ccc2c(c1)C(c1ccccc1Cl)=NCc1nnc(Br)n1-2.c1ccccc1
The “hERG current change (%, negative = inhibition) at 1uM” value of the first is lower: -2.8% for the first, 2.57% for the second.

First: N#CC(C#N)=Cc1ccc(N2CCCC2)cc1
Second: Cc1cc(C=C(C#N)C#N)ccc1N1CCCC1
The “hERG current change (%, negative = inhibition) at 1uM” value of the first is higher: 5.75% for the first, -68.6% for the second.

Compared with `CC(C)(C)c1nc(NCC2CCCO2)c2nnn(Cc3ccccc3)c2n1` (centres unmarked), `CC(=O)c1cccc(CN2CCCCC2C(=O)Nc2ccc(Oc3ccccc3)nc2)c1` (centres unmarked) is lower in “hERG current change (%, negative = inhibition) at 1uM” value: 13.9% for the first, 0.714% for the second.

Compared with `O=C(CNS(=O)(=O)c1ccc(Br)s1)NCCc1ccc(Cl)cc1`, `O=C(c1ccc(O)cc1)c1ccc(Cl)cc1` is lower in “hERG current change (%, negative = inhibition) at 1uM” value: 16.1% for the first, -3.35% for the second.

Going from `COc1cccc(C2CNC3(CCCC(C)C3)c3[nH]c4ccccc4c32)c1OC.Cl` (centres unmarked) to `CC1(C)CC(=O)CC2(C1)NCC(c1ccccc1)c1c2[nH]c2ccccc12.Cl` (centres unmarked), the “hERG current change (%, negative = inhibition) at 1uM” value falls from 8.05% to -83.4%.

First: CC(C)(C)OC(=O)N[C@@H](Cc1ccccc1)C(=O)N1CCC(C(=O)N[C@@H](Cc2c[nH]c3ccccc23)C(=O)O)CC1
Second: O=C(CCNS(=O)(=O)c1ccccc1F)N1CCN(Cc2ccccc2)CC1
The “hERG current change (%, negative = inhibition) at 1uM” value of the first is higher: 15% for the first, 8.79% for the second.

First: CCCS(=O)(=O)c1c(S(=O)(=O)CCC)c2cnccn2c1C(=O)c1ccc(CC)cc1
Second: CCCCN(C(=O)c1ccc(C)c(S(=O)(=O)N2CCOCC2)c1)c1c(N)n(CCCC)c(=O)[nH]c1=O
The “hERG current change (%, negative = inhibition) at 1uM” value of the first is lower: 0.628% for the first, 5.43% for the second.

Going from `CCOc1ccc(NC(=O)COc2ccc3c(c2)OCO3)cc1` to `COc1ccc(OCC(=O)Nc2ccc3c(c2)OCO3)cc1`, the “hERG current change (%, negative = inhibition) at 1uM” value rises from 7.57% to 11.7%.

Compared with `COc1ccccc1NC(=O)CN1CCN(CC(=O)Nc2ccc3c(c2)OCCO3)CC1`, `COc1ccccc1NC(=O)CN1CCN(CC(=O)Nc2ccc3c(c2)OCO3)CC1` is lower in “hERG current change (%, negative = inhibition) at 1uM” value: -10.6% for the first, -67.3% for the second.

Compared with `CCOc1ccc(NC(=O)CN2CCN(CC(=O)Nc3ccc4c(c3)OCO4)CC2)cc1`, `COc1ccc(NC(=O)CN2CCN(CC(=O)Nc3ccc4c(c3)OCO4)CC2)cc1` is lower in “hERG current change (%, negative = inhibition) at 1uM” value: -80.9% for the first, -85.9% for the second.

Compared with `CCOc1ccc(OCCC(=O)Nc2ccc3c(c2)OCO3)cc1`, `COc1ccc(S(=O)(=O)N2CCCN(CC(=O)Nc3ccc4c(c3)OCO4)CC2)cc1` is lower in “hERG current change (%, negative = inhibition) at 1uM” value: 11.1% for the first, -15.1% for the second.

First: O=C(CN1CCCC1=O)NC1C2CC3CC(C2)CC1C3 (centres unmarked)
Second: CCC(=O)Nc1nc(C)c(C(=O)N2CCCCC2)s1
The “hERG current change (%, negative = inhibition) at 1uM” value of the first is lower: 9.69% for the first, 12.8% for the second.

Compared with `COC(=O)C1=CN(Cc2ccccc2)C=C(C(=O)OC)C1c1ccc(O)c(OC)c1`, `COc1ccc(NC(=O)CN2CC(c3ccccc3)CC2=O)cc1OC` (centres unmarked) is lower in “hERG current change (%, negative = inhibition) at 1uM” value: 17.4% for the first, 12.3% for the second.

Compared with `COc1ccc(N2C(=O)/C(=C\c3ccco3)N=C2SCC(=O)N(C(C)C)C(C)C)cc1Cl`, `COc1ccc(C2SCC(=O)N2CCc2ccc(OC)c(OC)c2)cc1` (centres unmarked) is lower in “hERG current change (%, negative = inhibition) at 1uM” value: 20.1% for the first, -1.68% for the second.

Going from `Cc1ccc(OCC(O)CNC2CCCC2)cc1C.Cl` (centres unmarked) to `O=C(NC1CCCC1)C(c1ccccn1)N(Cc1ccccc1F)C(=O)c1csnn1` (centres unmarked), the “hERG current change (%, negative = inhibition) at 1uM” value rises from 8.86% to 10.7%.

Going from `CCCCN(C(=O)c1ccc(C)c(S(=O)(=O)N2CCOCC2)c1)c1c(N)n(CC(C)C)c(=O)[nH]c1=O` to `CCCCn1c(N)c(N(CCC(C)C)C(=O)c2ccc(C)c(S(=O)(=O)N3CCOCC3)c2)c(=O)[nH]c1=O`, the “hERG current change (%, negative = inhibition) at 1uM” value rises from -57.9% to 5.89%.

First: O=C(NCc1ccccc1)c1ccc(NC(=O)c2ccco2)cc1
Second: C=CCNC(=O)/C(=C\c1ccc(OC)cc1)NC(=O)c1ccc([N+](=O)[O-])cc1
The “hERG current change (%, negative = inhibition) at 1uM” value of the first is higher: 5.4% for the first, -64.7% for the second.

First: Clc1ccc2c(c1)C(c1ccccc1Cl)=NCc1nnc(N3CCN(CCOc4ccccc4)CC3)n1-2.O=C(O)/C=C/C(=O)O
Second: Clc1ccc2c(c1)C(c1ccccc1Cl)=NCc1nnc(N3CCN(CCSc4ccccc4)CC3)n1-2.O.O=C(O)/C=C/C(=O)O
The “hERG current change (%, negative = inhibition) at 1uM” value of the first is lower: -50.8% for the first, -10.8% for the second.

First: COCCCN1CCN(c2nnc3n2-c2sc(Br)cc2C(c2ccccc2Cl)=NC3)CC1.CS(=O)(=O)O
Second: CN1CCN(Cc2nnc3n2-c2ccc(Cl)cc2C(c2ccccc2)=NC3)CC1.O=CO
The “hERG current change (%, negative = inhibition) at 1uM” value of the first is higher: -11.9% for the first, -31.9% for the second.

Compared with `CN(C)CCSCc1nnc2n1-c1ccc(Cl)cc1C(c1ccccc1Cl)=NC2.c1ccccc1`, `COc1ccccc1C1=NCc2nnc(CSC)n2-c2ccc(Cl)cc21` is higher in “hERG current change (%, negative = inhibition) at 1uM” value: -51.9% for the first, 0.0726% for the second.

First: CSCc1nnc2n1-c1ccc(Cl)cc1C(c1ccccc1)=NC2
Second: CCOC(=O)c1cc(-c2ccccc2)sc1NC(=O)CSc1nnc(N)s1
The “hERG current change (%, negative = inhibition) at 1uM” value of the first is higher: 4.89% for the first, 2.01% for the second.

Compared with `O=c1nc2n(c3ncccc13)CCC2`, `COCC1CCCN(C(=O)c2ccc3oc(C(C)C)nc3c2)C1` (centres unmarked) is lower in “hERG current change (%, negative = inhibition) at 1uM” value: 16.1% for the first, 9.33% for the second.

Compared with `Cc1cc(C)cc(C(=O)NCC(=O)OCC(=O)N2c3ccccc3NC(=O)C2(C)C)c1`, `COc1ccc(/C=C(/NC(=O)c2ccc([N+](=O)[O-])cc2)C(=O)NC(C)(C)C)cc1` is lower in “hERG current change (%, negative = inhibition) at 1uM” value: 4.41% for the first, -10.7% for the second.

Going from `COc1ccc(C2CC(=O)N(CCC[NH+](C)CCc3ccc(OC)c(OC)c3)C2)cc1.O=C([O-])C(=O)[O-]` (centres unmarked) to `COc1ccc(CC[NH+](C)CCCN2CC(c3ccccc3)CC2=O)cc1OC.O=C([O-])C(=O)[O-]` (centres unmarked), the “hERG current change (%, negative = inhibition) at 1uM” value rises from -72.9% to -61.9%.

First: COc1ccc(CCN2CC(C(=O)NCc3ccc(F)cc3)CC2=O)cc1OC (centres unmarked)
Second: COc1ccc(/C=C(/NC(=O)c2ccc([N+](=O)[O-])cc2)C(=O)NCCCN(C)C)cc1
The “hERG current change (%, negative = inhibition) at 1uM” value of the first is higher: 6.95% for the first, -65.3% for the second.

Going from `COc1ccc(/C=N/Nc2nc(N3CCCC3)nc(N3CCCC3)n2)cc1O` to `COc1ccc(/C=C(\NC(=O)c2ccc([N+](=O)[O-])cc2)C(=O)NCCCN2CCOCC2)cc1`, the “hERG current change (%, negative = inhibition) at 1uM” value falls from 7.51% to -41%.

Compared with `O=C(O)CCCCCCCCCCCc1ccccc1`, `CC(C)N(C)NC(=S)Nc1ccccc1` is lower in “hERG current change (%, negative = inhibition) at 1uM” value: 12.7% for the first, 8.22% for the second.

Going from `C=CCNC(=O)/C(=C\c1ccc([N+](=O)[O-])cc1)NC(C)=O` to `COc1ccc(/C=C(\NC(=O)c2ccc([N+](=O)[O-])cc2)C(=O)NCCCn2ccnc2)cc1`, the “hERG current change (%, negative = inhibition) at 1uM” value falls from 8.68% to -14.4%.

`CCOC(=O)CCc1c(C)c(C#N)c2nc3ccccc3n2c1-n1ccnc1C` was tested, and the “hERG current change (%, negative = inhibition) at 1uM” value was -20.4%.
